Test results: the supplement of paper PMC10105736
Unmarked numbers belong to inactive results.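 The calls were made as follows: active = MAPPIT score above the 99th percentile of random reference set scores in the same batch; inactive = at or below it.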

Columns and labels:
Assay in all cases: MAPPIT interaction score (arbitrary units); higher = stronger binary interaction signal, active = hit call of the paper
[1] = target: emb; conditions: MAPPIT configuration: N-N; pair source set: Lit-BM-16
[2] = target: dre4; conditions: MAPPIT configuration: N-N; pair source set: Lit-BM-16
[3] = target: e(y)2; conditions: MAPPIT configuration: N-N; pair source set: screen_2
[4] = target: eIF3f1; conditions: MAPPIT configuration: N-N; pair source set: Lit-BM-16
[5] = target: flw; conditions: pair source set: Lit-BM-16
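Also: HEK293T cells with Epo stimulation, STAT-responsive firefly luciferase reporter, fold induction versus unstimulated cells divided by the larger fold induction of two negative controls lacking either bait or prey.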

B1: mbo (protein)
chain: MSLTDVLELNKTELFAKIRNGLPVVQRTQNLLDCKDDLLFAWHAKDSCLLVRNWRSSLAAKVNIQFQTLIPSSLVSLEVDRVLASNEGSLVALSGPRGVVIMELPRRWGPDGYYKDGKPVITCRTFGLDTQLFLKNPHLEVRQVRWHPHSVSDSTLLVLLNNNTIRVYNHSKLRHVWQVGPPVLRSGANNSLCDFGELAVDFDIAPAAKPRVTEPETAGNNETTLDKSNKTLVAAKSLPKQERIEWPMVVLRENGNIYILMTGVDSENTRLQGPVTITPQAHDNYGLESCALMIIPSLPPTIVIAESNGKLHHALLMEAEATEHSFNEVDDSVLIEPAEYVVHVLETVELELGISAPATGKEGGNCPIYLKRDLINELRYFAYHNAGLHAVTVSFIAELQRYLESESDEDRLELAVSASAEYILCTKFDSSETVNAVFGLALLQIPAGIVLLLGSGQVISLKLVIDAQLLVTPNENKPVDSEVSQQESGPPFVDTIKSLLQRSVNQPILADKLSSPSAQESFELLNQAIEVLREQYLKRHDLVRAAFTRHINQIQLKKEQQLQEIQDLEQERELISERAHKLAERFEEISYNQELLVRKCNALMQRANASLPNSVIAEREFSQEVIRLNKVTQSLAAGLETAKKTFNKQRYHIAQSQEDLKKNAYELPEKQHRTITEILTQLTGEIDRQITDVKRINKIVGI
Work on B1 yielded an MAPPIT interaction score [1] of 0.0885.

B2: Ssrp (protein)
chain: MTDSLEYNDINAEVRGVLCSGRLKMTEQNIIFKNTKTGKVEQISAEDIDLINSQKFVGTWGLRVFTKGGVLHRFTGFRDSEHEKLGKFIKAAYSQEMVEKEMCVKGWNWGTARFMGSVLSFDKESKTIFEVPLSHVSQCVTGKNEVTLEFHQNDDAPVGLLEMRFHIPAVESAEEDPVDKFHQNVMSKASVISASGESIAIFREIQILTPRGRYDIKIFSTFFQLHGKTFDYKIPMDSVLRLFMLPHKDSRQMFFVLSLDPPIKQGQTRYHYLVLLFAPDEETTIELPFSEAELRDKYEGKLEKEISGPVYEVMGKVMKVLIGRKITGPGNFIGHSGTAAVGCSFKAAAGYLYPLERGFIYIHKPPLHIRFEEISSVNFARSGGSTRSFDFEVTLKNGTVHIFSSIEKEEYAKLFDYITQKKLHVSNMGKDKSGYKDVDFGDSDNENEPDAYLARLKAEAREKEEDDDDGDSDEESTDEDFKPNENESDVAEEYDSNVESDSDDDSDASGGGGDSDGAKKKKEKKSEKKEKKEKKHKEKERTKKPSKKKKDSGKPKRATTAFMLWLNDTRESIKRENPGIKVTEIAKKGGEMWKELKDKSKWEDAAAKDKQRYHDEMRNYKPEAGGDSDNEKGGKSSKKRKTEPSPSKKANTSGSGFKSKEYISDDDSTSSDDEKDNEPAKKKSKPPSDGDAKKKKAKSESEPEESEEDSNASDEDEEDEASD
For B2, the MAPPIT interaction score [2] was 0.764.

B3: Mul1 (protein)
chain: MEFLHESVALGVDLLILGLCAREYVHYKRTAKVLKAAPQYNIDGDLKSVVERQRDKKIPYAVIRGTVTPIGVPLRSSLVPSVSGVLQIVKLHEHRVTRGFAGFWTEQHKLLHESANEMPFELRNQSHGVEIVDALSAAVLDVDVVYDNYEPSNLSLFDHVFGFFSGVRQRGLQTTEEVLREGSFLTAIGELELDGDTLRMQPSNEGPLFLTTATKSTLIKRFEDAKTTTILKLVVCSTISAILVAFIAKKLYRKRKQEREEAKIRERLDTERRERRARSRPHTLSQDQLCVVCSTNPKEIILLPCGHVCLCEDCAQKISVTCPVCRGSIVSKAAAFIA
In the case of B3, the MAPPIT interaction score [3] is reported as 5.68 (active).

B4: eIF3m (protein)
chain: MTSHPVFIDLSLDEQVQELRKYFKKLGAEISSEKSNKGVEDDLHKIIGVCDVCFKDGEPSQIDGILNSIVSIMITIPLDRGENIVLAYCEKMTKAPNLPLGKVCLQSLWRLFNNLDTASPLRYHVYYHLVQVAKQCEQVLEVFSGVDQLKSQFANCPPSSEQMQKLYRLLHDVTKDTNLELSSKVMIELLGTYTADNACVAREDAMKCIVTALADPNTFLLDPLLSLKPVRFLEGDLIHDLLSIFVSEKLPAYVQFYEDHREFVNSQGLNHEQNMKKMRLLTFMQLAESSPEMTFETLTKELQINEDEVEPFVIEVLKTKLVRARLDQANQKVHISSTMHRTFGAPQWEQLRDLLQAWKENLSTVREGLTSVSSAQLDLARSQKLIH
B4 was tested, and the MAPPIT interaction score [4] was 5.38 (active).

B5: Nop17l (protein)
chain: MSASRSRNKQSKLCDDERLDISRDEFNRFQEAFGKEEFRKLFFDYVDEIQDPENRKIYESEITQLEKERGVEVRFIHPKPGFVIKTALDGELKCFINIASCEEIQRPKNEVATDPSSGSRGLSWSIPMAQTTSRDDFDAKNNHCKVFDVVFHPDALHLAMRNKQFRQCLIDTALDAIEREYKVSLDRANLKFPKLDYKGIPRPTVIRKMADNPTAEEQEPHPLAHMFPTKPPAPGKQEPRVLPMKTKPSPVPEFTVPRYTIKHSHDVDLSEYTDELDAKLHVTVPRSLVVEIELPLLRSTAECQLDVTSKSIYLFSERQGAKYRLKLDLPFIVDDKAGRARFDTDMRRLSITLPVVRKSIQEQAQMHETLRHFSREDSGVELHSNSESPVEEDPDGELSDSKADISETSSPSVAPANSPFLKSSVHYQLPSKFDCNVLDNVMAFVLHVPNVQPDSIEQLREQRSLHLKFATIGSGYYPTHYAFYVELSAEHEDSSIESAEAEAWDNNVVLKLCLNSQSETPASYLAGLDATELKEYPVHGQYHVKSKGKVNAKKDNAPLDVKFERNQEGHALKVTIRPGTKEEEEDKENQDQEPESDQQQQQQVQNKKPGKKQRKKNKKERSLSESACADMILQEPLAKTNELQPRATFKLPPQRKQRSYSECNDSTGRSHRGILKRFSRYGPRPSMSDSWSSIDDSSSYSCSVDASGTSLFSQSFGGIPEEDRSDAGLSESCKKTVRFNDHIMKQVFRLDSSILGQRKKNQKRRDLKLRAQQRRLSEGDSVDYEETRGSALKQEENPSRNCNDSGLDLTGAAGAHSNNNESDAKNTMMFEMDD
B5 showed an MAPPIT interaction score ([5]; MAPPIT configuration: N-C) of 3.31 and an MAPPIT interaction score ([5]; MAPPIT configuration: N-N) of 0.884.
